# Screens from PubChem BioAssay.
# Hits are enriched below; roughly 11% of the tested compounds scored in any of these assays.
# NPR1 antag – Natriuretic polypeptide receptor (hNpr1) antagonism - Primary qHTS; Atrial natriuretic peptide receptor 1 (Homo sapiens), P16066; HEK293 hNpr1 GloSensor cGMP, ANP-stimulated luminescence; Potency, µM (top dose mostly 46.3 µM), without a hit: at the highest dose activity change, negative = inhibition, hits mostly inhibitors; 76,000 tested, 1.6% active; calls by dose curve; note: nearly all actives have a fitted effect of over 60% in size
# Target sequence (P16066 whole entry, looked up): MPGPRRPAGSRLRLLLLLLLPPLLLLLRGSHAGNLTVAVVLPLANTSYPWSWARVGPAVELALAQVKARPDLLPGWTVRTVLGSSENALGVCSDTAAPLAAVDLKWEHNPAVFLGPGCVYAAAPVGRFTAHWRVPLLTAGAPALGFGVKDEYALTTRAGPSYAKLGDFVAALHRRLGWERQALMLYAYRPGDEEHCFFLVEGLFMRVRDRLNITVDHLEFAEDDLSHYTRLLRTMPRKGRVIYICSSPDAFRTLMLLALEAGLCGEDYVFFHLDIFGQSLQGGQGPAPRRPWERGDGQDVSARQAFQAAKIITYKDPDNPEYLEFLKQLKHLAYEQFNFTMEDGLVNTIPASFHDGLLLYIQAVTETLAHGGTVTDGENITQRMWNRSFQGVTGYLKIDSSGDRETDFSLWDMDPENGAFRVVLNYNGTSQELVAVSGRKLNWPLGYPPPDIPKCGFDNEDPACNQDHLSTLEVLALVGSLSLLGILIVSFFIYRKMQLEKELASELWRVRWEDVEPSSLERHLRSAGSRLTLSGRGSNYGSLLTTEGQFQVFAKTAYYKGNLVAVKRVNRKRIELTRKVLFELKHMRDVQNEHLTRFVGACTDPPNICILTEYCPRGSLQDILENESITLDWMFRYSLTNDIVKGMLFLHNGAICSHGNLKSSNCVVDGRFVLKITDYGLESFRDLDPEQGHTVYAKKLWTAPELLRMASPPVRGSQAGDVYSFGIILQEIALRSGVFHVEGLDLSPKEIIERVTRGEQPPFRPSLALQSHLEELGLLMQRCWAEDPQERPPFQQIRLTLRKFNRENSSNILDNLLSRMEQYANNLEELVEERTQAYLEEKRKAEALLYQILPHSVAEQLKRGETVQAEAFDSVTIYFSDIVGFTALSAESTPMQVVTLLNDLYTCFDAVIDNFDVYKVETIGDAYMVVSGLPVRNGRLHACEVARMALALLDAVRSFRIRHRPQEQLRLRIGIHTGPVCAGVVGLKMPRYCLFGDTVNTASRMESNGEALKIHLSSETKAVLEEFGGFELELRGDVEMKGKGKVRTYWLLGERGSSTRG
#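 Compound pre-incubated 30 min at room temperature on GloSensor-loaded HEK293 cells stably carrying hNpr1 and the pGS-40F cGMP biosensor. Stimulation uses hNppA at 0.1 nM final; luminescence is taken at baseline and 20 min post-agonist.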
# NIH3T3 tox – Cytotoxic Profiling in NIH 3T3 Cell Line of Diverse Libraries Using Quantitative High-Throughput Screening | NIH 3T3 viability, CellTiter-Glo ATP luminescence, 48-72 h | Potency, µM (highest dose often 96.7 µM), for inactives: at the highest dose activity change, negative = cytotoxicity, actives largely listed as inhibitors | 94,000 tested, 4.3% active; note: nearly all actives have a fitted effect of over 55% in size
#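 NIH 3T3 cells at 400 cells/well received 23 nL of compound by pintool and were incubated 48 or 72 h at 37 °C. Viability was read as ATP-coupled CellTiter-Glo luminescence.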
# Luciferase inh – Firefly luciferase inhibition profiling of diverse chemical library using quantitative high-throughput screening; Luciferin 4-monooxygenase (Photinus pyralis), P08659; purified P. pyralis luciferase, luminescence, biochemical; Potency, µM (highest dose often 115 µM), most hits filed as inhibitors; 76,000 tested, 2.5% active; note: nearly all actives have a fitted effect of over 65% in size
#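 Inhibitors were tested against purified firefly luciferase in a biochemical, low-substrate format (both substrates at 10uM) and luminescence measured with a CCD imager.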
# HEK cytotox – Cytotoxic Profiling in HEK 293 Cell Line of Diverse Libraries Using Quantitative High-Throughput Screening; 94,000 tested, 6.6% active; HEK 293 viability, ATP luminescence (CellTiter-Glo), 48-72 h; AID 1345083, 2018; Potency, µM (highest dose often 115 µM), for the others: top-dose activity change, negative = cytotoxicity, hits mostly inhibitors; note: nearly all actives have a fitted effect of over 60% in size
#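 Luminescence from cellular ATP, measured with CellTiter-Glo, indicates HEK 293 viability. Cells plated at 250 cells/well are treated with compound for 48 or 72 hr at 37 degree Celsius before reagent addition.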
# Active calls of the source: *; i = inactive; ? = inconclusive; · = no result shown; ! = not active in a repeat; [ ] = remark or other dose. Unless noted, calls come from the whole dose curve; as a rule, active = well fitted curve in the direction sought with a large enough effect; inconclusive = small, poorly fitted or top-dose-only effect, or another doubt; inactive = no such curve, though single readings can be large; an effect the other way counts as inactive or inconclusive. % is set by controls: 0 for no effect and ±100 for the full control effect; potency is the fitted concentration of half-maximal effect.
SMILES,NPR1 antag,NIH3T3 tox,Luciferase inh,HEK cytotox
CC(C)Cn1c(=O)c(C(=O)N2CCN(C(=O)c3cccc(Cl)c3)CC2)nc2cccnc21,·,-28.4%,·,-2.3%
O=C(NC1CCCCCC1)c1nc2sccn2c1-c1ccc(C(F)(F)F)cc1,·,25.1µM*,·,39.8µM*
Cc1ccc(C(=O)N(C)C2CCCc3ccccc32)cc1 (stereo not given),-7.3%[70.6 µM],?,35.5µM*,79.4µM*
COc1ccc(CCC(=O)N2CCC3(CC2)NC(=O)N(c2cccc(Cl)c2)N3)cc1,-3.8%,?,i,?
CCc1cccc(NC(=O)C2CCc3ncc(-c4ccsc4)n3C2)c1 (stereo not given),-4.5%,?,i,44.7µM*
CN(C)c1ccc(-c2nnc([C@H]3CCN(Cc4ccccc4)C3)o2)cc1,-7.5%[70.6 µM],?,63.1µM*,?
COc1cccc(C(=O)N(C)Cc2cccc(C(F)(F)F)c2)c1,0.0%[70.6 µM],?,i,89.1µM*
CCN1CCCC12Cc1ccccc1CN([S+](C)(=O)[O-])C2 (stereo not given),·,-9.1%,·,-25.0%
CC(C)OCCCNC(=O)C1CCCN1Cc1ccc(-c2cncnc2)cc1 (stereo not given),·,-15.5%,·,-1.5%
Cc1cccc(-c2cccc(CN3CCC(NC(=O)Nc4ccc(Cl)cc4)CC3)c2)c1,·,11.2µM*,·,6.31µM*
COc1ccc(Nc2ccnc(N3CCN(C(=O)c4ccc(F)cc4)CC3)n2)cc1,·,12.6µM*,·,22.4µM*
COc1cccc(Nc2ncc3c(n2)C(C)(C(=O)NC2CCOCC2)CC3)c1 (stereo not given),-5.0%[70.6 µM],39.8µM*,i,89.1µM*
COCCOc1ccc2c(n1)CCN(C(=O)C1(c3ccc(OC)cc3)CC1)C2,-1.3%,-17.3%,i,?
COc1ccccc1-c1ccc(CN2CCC(NC(=O)c3cccc(Cl)c3)C2)cc1 (stereo not given),·,22.4µM*,·,20µM*
CNC(=O)c1cc(C2CC2)nc2c1c(C1CCN(C(C)=O)C1)nn2C (stereo not given),·,2.4%,·,i
c1cc(-c2cc(-c3ccncc3)c3cncn3c2)cc(N2CCOCC2)c1,-12.7%[70.6 µM],22.4µM*,i,?
Cc1noc(C)c1-c1cc2cc(C(C)C)oc2c(NC(C)C)n1,-2.3%[70.6 µM],79.4µM*,i,89.1µM*
F[C@@H]1CN(C2CCOCC2)C[C@@H]1OCc1nc2ccccc2o1,-8.1%[70.6 µM],-14.3%[138 µM],i,-23.9%[172 µM]
NC1CC(c2cc(N3CCN(CCOc4ccccc4)CC3)ncn2)C1 (stereo not given),-24.1%,?,i,22.4µM*
CCNC(=O)OC1CN(C(=O)c2ccc(C(C)(C)C)cc2)CCC(=O)N(C)c2ccccc21 (stereo not given),·,-25.1%[46.1 µM],·,?
COc1ccnc(-c2nnc3ccc(N4CCc5ccccc5CC4)nn23)c1,5.3%[70.6 µM],50.1µM*,i,56.2µM*
Cc1cc2cc(-c3c(C)noc3C)nc(NCC3CC3)c2o1,-3.8%[70.6 µM],?,i,?
COCCn1c(=O)c(C(=O)N2CCN(C(=O)COC)CC2)nc2cccnc21,·,-0.1%,·,1.0%
COc1ccccc1-c1ccc2ncc(Nc3ccc(CN4CCN(C)CC4)cc3)n2n1,-11.7%[70.6 µM],25.1µM*,i,50.1µM*
CC(C)C(=O)N1CCC(CCOc2ccccc2F)C1 (stereo not given),-19.9%,?,i,?
SMILES,NPR1 antag,NIH3T3 tox,Luciferase inh,HEK cytotox
O=C1c2c(nc(COc3ccccc3)n2Cc2ccccc2)NCCN1CCOc1ccccc1,-25.1%,?,i,31.6µM*
O=C(Cn1cccc1-c1nc(-c2ccc3c(c2)OCO3)no1)Nc1ccc(F)cc1,-1.3%,4.3%,i,-6.2%
Cc1ccc2c(n1)N(C)[C@H](CO)CCN(Cc1cccc3c1OCO3)C2,-4.3%[70.6 µM],-25.7%[174 µM],i,?
O=C(Cc1ccc(F)cc1)N1CCC2(CC1)CC(=O)N(c1ccccc1)c1ccccc1O2,-9.1%,39.8µM*,i,39.8µM*
O=C1NC2(CCN(C(=O)c3ccc(F)cc3)C2)Oc2ccccc21 (stereo not given),0.0%[70.6 µM],-19.4%[138 µM],i,-25.2%[172 µM]
CC(C)CN1C(=O)COC[C@@H]1[C@H](O)c1ccc(NC(=O)c2ccc(F)cc2)cc1,-16.7%[70.6 µM],-21.5%[138 µM],?,-19.7%[172 µM]
O=C1CCN(C(=O)C2CCC2)c2ccc(F)cc2CN1Cc1ccccc1,·,-8.2%,·,?
CS(=O)(=O)c1ccc(-c2cnc([C@@H]3COCCN3Cc3cnc4ccccc4c3)[nH]2)cc1,4.7%,-16.0%,i,-22.6%
O=C(CCc1ccccc1)Nc1cnc(-c2cccnc2)nc1,-14.8%,-1.6%,i,?
CC1=C[C@@H](CN2CCN(C)CC2)[C@H](C(C)C)C[C@H]1Cc1nnc(-c2ccccc2F)o1,0.9%[70.6 µM],?,i,44.7µM*
COc1cccc(CN2CCc3c(cc(C(=O)Nc4ccc(F)cc4C)n3C)C2)c1,-4.0%,?,25.1µM*,?
CN(C)c1ccc2ncc(Nc3cccc(C(F)(F)F)c3)n2n1,6.2%[70.6 µM],?,i,?
CNC(=O)c1cc(C2CC2)nc2c1c(C1CCCN1C(=O)c1ccccc1C)nn2C (stereo not given),·,-22.1%,·,0.0%
O=C(NC1CCN(c2nccc(Nc3ccccc3F)n2)CC1)c1ccc(F)cc1,·,35.5µM*,·,?
F[C@@H]1CN(C2CCC2)C[C@@H]1OCc1nc2ccccc2o1,-7.5%[70.6 µM],-18.5%[174 µM],79.4µM*,-24.5%[230 µM]
O=C(Nc1ccc(Cl)cc1)N1CCCC1C(=O)N1CCCC1c1nc2ccncc2[nH]1 (stereo not given),·,-25.4%,·,-3.2%
CCCCc1cc(C[C@H]2CNCC[C@H]2CC(=O)NCc2ccccc2)no1,?,?,i,70.8µM*
COc1ccc(C2(C(=O)NCc3ccccc3)CCOCC2)cc1,·,-23.1%[138 µM],·,-20.2%[172 µM]
CCN1CCCC(c2nc3ccc(F)cc3c(=O)[nH]2)C1 (stereo not given),-1.6%[70.6 µM],-9.5%[138 µM],i,-1.1%[172 µM]
CC(C(=O)NCc1ccccc1)N1C(=O)COc2ccc(C(=O)COc3ccc(Cl)cc3)cc21 (stereo not given),-2.6%,?,i,89.1µM*
O=C(C[C@@H]1CCNC[C@@H]1Cc1cc(-c2ccc(F)cc2)on1)NCc1ccccc1,-1.5%[70.6 µM],112µM*,i,100µM*
O=C(c1ccc(F)cc1)N1CCN(C(=O)c2nc3cccnc3n(CCc3ccccc3)c2=O)CC1,·,-29.6%,·,-20.8%
CC(C)(O)CCc1cccc(C(=O)NCCNc2cccnc2)c1,-6.3%,?,i,31.6µM*
CCn1ncc(N2CCCC(CC(=O)Nc3cc(OC)cc(OC)c3)C2)cc1=O (stereo not given),4.0%,39.8µM*,i,-1.0%
O=C(Cc1cccc(Cl)c1)NC1CCN(c2cc(-c3ccccc3)[nH]n2)CC1,-29.8%,31.6µM*,i,?
